Assay results taken from PubChem BioAssay (Tox21).
Results filed as inconclusive are left out. A call without a number means that no potency is given here. Values without a mark were called inactive. Activity calls are given as the source filed them. Calls follow the shape of the dose curve; as a rule, active = well fitted cell-killing curve with a large enough effect in the repeat runs; inconclusive = weak or mixed curves; inactive = flat fitted curve, though single readings scatter.

Experiment: qHTS assay to identify small molecule antagonists of the TGF-beta/Smad signaling pathway - cell viability counter screen (AID 1346824); also: nearly all actives have a fitted effect of over 50% in size
Conditions: SBE-bla HEK293T viability, CellTiter-Glo luminescence; series mostly up to 76.8 µM
Excerpt: U.S. Tox21 Program National Center for Advancing Translational Sciences [NCATS] NIH Chemical Genomics Center [NCGC] U.S. Environmental Protection Agency [EPA] National Institutes of Environmental Health Sciences [NIEHS] National Toxicology Program [NTP] U.S. Food and Drug Administration [FDA] Tox21 Assay Overview: Transforming growth factor beta (TGF-beta) superfamily consists of a large number of structurally related dimeric proteins that act as hormones or local mediators in regulating a wide range of biological functions. This superfamily includes TGF-betas themselves, the bone morphogenetic proteins (BMPs) and the activins. These ligands induce oligomerization of serine/threonine receptor kinases and phosphorylate the cytoplasmic signaling molecules of Smad protein family. CellSensor SBE-bla HEK 293T cell line (Life Technologies, Carlsbad, CA), responsive to TGF-beta was used to screen Tox21 10K compound library for identification of agonists/antagonists of the Smad signaling pathway. This cell line contains a beta-lactamase reporter gene under control of the Smad binding element (SBE) stably integrated into HEK 293T cells. Also cytotoxicity of the compounds was tested in parallel by measuring the cell viability using CellTiter-Glo assay system in the same wells.
Tox21 Assay Protocol Summary: SBE-bla HEK 293T cells were dispensed at 4,000/well in 5 uL of assay medium into black wall/clear-bottom 1536-well plates using a Multidrop Combi (ThermoFisher Scientific, Waltham, MA) dispenser. After the assay plates were incubated at 37 C and 5% CO2 for an overnight, 23 nL of compounds dissolved in DMSO, positive controls or DMSO only was transferred to the assay plate by a Pintool station (Kalypsys, San Diego, CA). Compound transfer was followed by the addition of 1 uL of 0.25 ng/mL TGF-beta1 or assay buffer using two separate tips of Flying Reagent Dispenser (FRD, Aurora Discovery, San Diego, CA). The assay plates were incubated at 37 C and 5% CO2 for 5 hr. One uL of LiveBLAzer B/G FRET substrate (Life Technologies) was added using a Flying Reagent Dispenser (FRD, Aurora Discovery, San Diego, CA) and the plates were incubated at room temperature for 2 hr. Fluorescence intensity (405 nm excitation, 460 nm and 530 nm emissions) was measured using an Envision plate reader (PerkinElmer, Shelton, CT). For cytotoxicity read, 4 uL of CellTiter-Glo reagent (Promega Corporation, Madison, WI) was added to each well of the assay plates using FRD. After 30 min incubation at room temperature, the luminescence intensity was measured using ViewLux plate reader (PerkinElmer).

| Structure (SMILES) | Potency | viability change, negative = cytotoxic |
| --- | --- | --- |
| CCN(CC)C(C)=O | inactive |  |
| Cc1ccccc1N=Nc1ccc(N=Nc2c(O)ccc3ccccc23)c(C)c1 | inactive |  |
| CCCCCCCCCO | inactive |  |
| COc1cc(C(C)(C)C)c(O)c(C(C)(C)C)c1 | inactive |  |
| Cc1ncsc1CCO | inactive |  |
| O=C(O)[C@@H]1[C@H]2C[C@H]3c4[nH]c5ccccc5c4CCN3C[C@@H]2CC[C@@H]1O | inactive |  |
| CC(CN)CCCN (stereo not given) | inactive |  |
| Cc1c(Cn2ccnc2)c2ccccc2n1CCC(=O)O | inactive |  |
| C=CC(C)(CCC=C(C)C)OC(=O)c1ccccc1 (stereo not given) | inactive |  |
| COCCCCCCCCOCCC[Si](C)(O[Si](C)(C)C)O[Si](C)(C)C | inactive |  |
| O=C(NS(=O)(=O)/C=C/c1cccs1)c1ccc(F)cc1Br | inactive |  |
| CC(=O)[C@@]1(O)CC[C@H]2[C@@H]3C[C@H](C)C4=CC(=O)CC[C@]4(C)[C@H]3CC[C@@]21C | inactive |  |
| O=C(O)C1CCC(C(=O)O)CC1 (stereo not given) | inactive |  |
| CCN(CCO)CCCC(C)Nc1ccnc2cc(Cl)ccc12 (stereo not given) |  | -17% [at 6.97 µM] |
| CCCCCCCCCC(=O)OCC | inactive |  |
| O=C(CCN1CCN2CCCC2C1)N1c2ccccc2Sc2ccc(Cl)cc21 (stereo not given) |  | 0.3% [at 15.8 µM] |
| O=c1[nH]cnc2ccccc12 | inactive |  |
| CCCCCc1ccc(N)cc1 | inactive |  |
| CCCOc1ccc2nc(NC(=O)OC)[nH]c2c1 | inactive |  |
| CC1(C)[C@H]2CC[C@]1(C)[C@H](O)C2 | inactive |  |

| Structure (SMILES) | Potency | viability change, negative = cytotoxic |
| --- | --- | --- |
| CC(C)c1ccccc1C(C)C | inactive |  |
| C=C(C)C(=O)OCCOc1ccccc1 | inactive |  |
| Cc1ccc(O)c([C@H](CCN(C(C)C)C(C)C)c2ccccc2)c1 | inactive |  |
| CCN(CC)CCNC(C(=O)OCCC(C)C)c1ccccc1 (stereo not given) | inactive |  |
| CC(C)(C)c1cc(CCC(=O)OCC(COC(=O)CCc2cc(C(C)(C)C)c(O)c(C(C)(C)C)c2)(COC(=O)CCc2cc(C(C)(C)C)c(O)c(C(C)(C)C)c2)COC(=O)CCc2cc(C(C)(C)C)c(O)c(C(C)(C)C)c2)cc(C(C)(C)C)c1O | inactive |  |
| O=C(c1ccccc1)c1ccc2n1CCC2C(=O)O (stereo not given) | inactive |  |
| Oc1ccc(Cc2ccccc2)cc1 | inactive |  |
| CCCCCCCCCCCCCCC1CO1 (stereo not given) | inactive |  |
| S=C(S)NCCNC(=S)S | inactive |  |
| CCN1CCC[C@H]1CNC(=O)c1c(OC)ccc(Br)c1OC | inactive |  |
| c1ccc(CNCc2ccccc2)cc1 | inactive |  |
| CN(C)CCCNCCCN | inactive |  |
| O=C1[C@H](CC[C@H](O)c2ccc(F)cc2)[C@@H](c2ccc(O)cc2)N1c1ccc(F)cc1 | inactive |  |
| CC(C)(C)c1ccc(OCC2CO2)cc1 (stereo not given) | inactive |  |
| Cc1cc(CC(=O)O)c(C)n1-c1ccc(Cl)cc1 | inactive |  |
| COCCOCCOCCOCCOC | inactive |  |
| NCCCN(CCO)CCO | inactive |  |
| CN1CCC(=C2c3ccccc3C=Cc3ccccc32)CC1 | inactive |  |
| CC(C)c1ccc2c(C(C)C)cc(C(C)C)c(S(=O)(=O)O)c2c1 | inactive |  |
| COC(Cc1ccccc1)OC | inactive |  |
